{"source": "PubChem BioAssay AID488890", "about": "(Southern Research Specialized Biocontainment Screening …, 2010)", "note": "In all, about 320,000 compounds went through this assay and about 1,300 (0.41%) were called active. Not shown: some 3% with an inconclusive outcome. The rule behind the calls is not given here. Only a sample is shown. Entries with a potency or affinity are not part of this list.", "data": [{"experiment": "growth inhibition of non-replicating M. tuberculosis (AID 488890);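 note: plate controls were DMSO cells for no effect and high antibiotic wells for full effect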", "details": "Mycobacterium tuberculosis non-replicating, at 25 µM, stronger effect = higher value", "units": {"inhibition": "%"}, "values": [{"smiles": "CC(C)CN(C(=O)COC(=O)c1ccccn1)c1c(N)n(Cc2ccccc2)c(=O)[nH]c1=O", "inhibition": -2.29}, {"smiles": "C=CCOc1ccc(C2CC(C)=NN2c2ccccc2)cc1", "note": "(configuration not stated)", "inhibition": 35.9}, {"smiles": "CCOC(=O)C1=NN(c2ccccc2)C(c2ccccc2)CC1=O", "note": "(configuration not stated)", "inhibition": 12.4}, {"smiles": "Cc1ccc(C)c(S(=O)(=O)N2CCN(C(=O)CCC(=O)NCc3ccc(Cl)cc3)CC2)c1", "inhibition": 6.7}, {"smiles": "NC(=O)c1ccc(NC(=O)COC(=O)C2CC(=O)N(Cc3ccccc3)C2)cc1", "note": "(configuration not stated)", "inhibition": -1.36}, {"smiles": "Cc1nn2c(NCCCN(C)C)c3c(nc2c1-c1ccccc1)CCC3", "inhibition": -10.7}, {"smiles": "Cc1nn2c(NCCCN(C)C)c3c(nc2c1-c1ccccc1)CCCC3", "inhibition": 73.4}, {"smiles": "CCO/C=C1/C(=O)N(C(C)=O)c2ccccc21", "inhibition": -5.81}, {"smiles": "Cc1ccc(-c2nnc(-c3ccccc3Br)o2)cc1", "inhibition": 78.7}, {"smiles": "COc1ccc(-c2nnc(-c3ccc(F)cc3)o2)cc1", "inhibition": 76.7}, {"smiles": "COc1ccc(-c2nnc(-c3cccs3)o2)cc1OC", "inhibition": 60.7}, {"smiles": "Cc1cccc(-c2nnc(-c3ccccc3)o2)c1", "inhibition": 79.9}, {"smiles": "CN(C)c1ccc(-c2nnc(-c3cccs3)o2)cc1", "inhibition": 48.7}, {"smiles": "Fc1ccc(-c2nnc(-c3ccc(Cl)cc3)o2)cc1", "inhibition": 72.1}, {"smiles": "COc1ccccc1-c1nnc(-c2ccc(N3CCOCC3)cc2)o1", "inhibition": 18.5}, {"smiles": "c1ccc(-c2nnc(-c3ccccc3)o2)cc1", "inhibition": 66.5}, {"smiles": "Cc1cc(=O)oc2ccc(OC(C)C(=O)O)cc12", "note": "(configuration not stated)", "inhibition": -4.21}, {"smiles": "Cn1cc(C(=O)C(=O)N2CCCC2)c2ccccc21", "inhibition": -3.83}, {"smiles": "Cc1nc(N/N=C/c2ccccc2)nc(N(C)c2ccccc2)c1[N+](=O)[O-]", "inhibition": -0.99}, {"smiles": "CC(=O)Nc1ccc(Nc2nc(C)c([N+](=O)[O-])c(N(C)c3ccccc3)n2)cc1", "inhibition": 71.5}, {"smiles": "CC(=O)c1cccc(OCc2cc(C(=O)NCc3nc(C)c(C)s3)no2)c1", "inhibition": -3.04}, {"smiles": "COc1ccc(NC(=O)COc2ccc(C(=O)NCc3cccnc3)cc2OC)cc1", "inhibition": 10.8}, {"smiles": "O=C(O)c1c2c(nc3ccccc13)-c1ccccc1CC2", "inhibition": -7.78}, {"smiles": "O=C(OCC(=O)N1CCN(c2ccccc2)CC1)c1ccccn1", "inhibition": -2.7}, {"smiles": "O=C(OCC(=O)N1CCN(c2ccccc2)CC1)c1ccc(Cl)nc1", "inhibition": 60.4}, {"smiles": "O=C(OCC(=O)N1CCCC1)c1cnc(Cl)c(Cl)c1", "inhibition": 7.3}, {"smiles": "O=C(OCC(=O)N1CCCCC1)c1ccc2ccccc2n1", "inhibition": 50}, {"smiles": "Clc1ccc(N2CCN(c3ccnc(Cl)n3)CC2)cc1", "inhibition": 53}, {"smiles": "COCCCNC(=O)c1c(N)n(-c2ccc3c(c2)OCO3)c2nc3ccccc3nc12", "inhibition": -12.5}, {"smiles": "O=C(NC1CCCCC1)c1cc(-c2ccc(Cl)cc2)on1", "inhibition": -0.38}, {"smiles": "O=C(Nc1ccccc1)c1cccc2c(Br)cccc12", "inhibition": -8.76}, {"smiles": "CCc1ccc(/C(C)=N/NC(=O)c2ccccn2)cc1", "inhibition": 27}, {"smiles": "Cc1ccc(N=CC2=C(O)CC(c3ccccc3Cl)CC2=O)cc1", "note": "(configuration not stated)", "inhibition": 2.23}, {"smiles": "O=C(Nc1ccc(Br)cc1F)c1sccc1-n1cccc1", "inhibition": 0.35}, {"smiles": "COc1ccccc1C(=O)Nc1c2c(nn1-c1ccc([N+](=O)[O-])cc1)CS(=O)(=O)C2", "inhibition": -26.7}, {"smiles": "CC(=O)Oc1ccc([C@@H]2COc3c(ccc4c3C=CC(C)(C)O4)C2)c(OC(C)=O)c1", "inhibition": -2.73}, {"smiles": "CC1=CC2=NC(=O)/C(=C/c3cccs3)C(=N)N2O1", "inhibition": -5.09}, {"smiles": "COc1cc(/C=C2\\C(=N)N3N=CSC3=NC2=O)cc(Br)c1OC(=O)c1ccco1", "inhibition": -3.1}, {"smiles": "CC(=O)Nc1ccc(OCCOc2ccc(/C=C3/C(=N)N4C=CSC4=NC3=O)cc2)cc1", "inhibition": 2.76}, {"smiles": "COc1cc(/C=C2/C(=N)N3OC(C)=CC3=NC2=O)ccc1OCCOc1ccc(C)cc1", "inhibition": -6.61}, {"smiles": "O=C1CN(C(=O)c2cccc(Br)c2)c2ccccc2N1", "inhibition": -8.78}, {"smiles": "Cc1nnc(NC(=O)CCC(=O)N2CCN(CCOc3cccc4ccccc34)CC2)s1", "inhibition": 16.7}, {"smiles": "CCCCOC(=O)Nc1cc(C(=O)OC)ccc1C(=O)OC", "inhibition": 18.2}, {"smiles": "N#Cc1ccc(OCC(=O)Nc2nc(-c3ccncc3)cs2)cc1", "inhibition": 10}, {"smiles": "Cc1c([N+](=O)[O-])c([N+](=O)[O-])nn1CC(=O)NCc1cccnc1", "inhibition": 6.05}, {"smiles": "Cn1c(=O)c2c(SCCN3CCOCC3)nc(C3CCCC3)nc2n(C)c1=O", "inhibition": 19.1}, {"smiles": "COc1cc(C(=O)N/N=C/c2ccsc2C)cc(OC)c1OC", "inhibition": 0.65}, {"smiles": "CCOc1ccc(C(=O)N/N=C/c2cc([N+](=O)[O-])cs2)cc1", "inhibition": 69.5}, {"smiles": "CCOc1ccc(CC(=O)OCc2cc(=O)n3cc(Br)ccc3n2)cc1", "inhibition": 50.5}, {"smiles": "COc1ccc(CC(=O)OCc2cc(=O)n3cc(Br)ccc3n2)cc1OC", "inhibition": 13.9}, {"smiles": "CCOC(=O)c1ccc(Cn2c(-c3ccccc3)nnc2-c2ccccc2)o1", "inhibition": 11.2}, {"smiles": "CC(=O)OCc1nc2ccccc2s1", "inhibition": -0.84}, {"smiles": "Cc1onc(-c2ccccc2)c1C(=O)OCc1nnc(-c2ccc([N+](=O)[O-])cc2)o1", "inhibition": 48}, {"smiles": "O=C(OCc1nnc(-c2ccccc2)o1)c1cccnc1Cl", "inhibition": 6.83}, {"smiles": "CCOC(=O)Nc1nc2ccccc2s1", "inhibition": -2.43}, {"smiles": "O=C(OCc1nnc(-c2ccccc2)o1)c1ccccc1", "inhibition": 73.8}, {"smiles": "CCOC(=O)c1cccc(COC(=O)c2cccc(-c3nnc(-c4ccccc4)o3)c2)c1", "inhibition": 18.4}, {"smiles": "O=C(OCc1nnc(-c2ccccc2)o1)c1ccc([N+](=O)[O-])o1", "inhibition": 64.9}, {"smiles": "Cc1cc(C(=O)CSc2nc3ccc(Cl)cc3[nH]2)c(C)n1Cc1ccco1", "inhibition": 13.9}, {"smiles": "COc1ccc(CN2C(=O)c3cccnc3C2Nc2ccc(C)cc2)cc1", "note": "(configuration not stated)", "inhibition": 27}, {"smiles": "CN(CC(=O)NCc1ccccc1Cl)S(=O)(=O)c1ccc2c(c1)n(C)c(=O)c(=O)n2C", "inhibition": -4.13}, {"smiles": "CCOC(=O)CC(=O)COc1nc2cc3c(nc2o1)CCCC3", "inhibition": -11.4}, {"smiles": "NCCCC[C@H](NC(=O)C1CCNCC1)c1nnc(CN)o1", "inhibition": -30.9}, {"smiles": "CCC/C(=C1/c2ccccc2C(=O)N1c1ccccc1)c1cnc(OC)nc1", "inhibition": 24.1}, {"smiles": "COc1ccc(CN2CCN(c3ccccc3OC)CC2)cc1OC", "inhibition": -6.29}, {"smiles": "Nc1ccc(C(=O)OCc2nc3ccccc3s2)cc1", "inhibition": 68.4}, {"smiles": "O=C(COC(=O)c1ccc(Br)o1)Nc1nc2ccccc2s1", "inhibition": 71.5}, {"smiles": "COc1ccc(C2=NOC(C(=O)N(C)Cc3ccccc3)C2)cc1", "note": "(configuration not stated)", "inhibition": 48.3}, {"smiles": "O=C(c1ccc(F)cc1)C(Cc1ccccc1)N1CCCCC1", "note": "(configuration not stated)", "inhibition": 63.6}, {"smiles": "Cc1ccn2c(=O)cc(C)nc2c1", "inhibition": 4.9}, {"smiles": "Cc1cc(=O)n2ccsc2n1", "inhibition": 0.97}, {"smiles": "CCOc1ccc(N(CC(=O)N2CCN(c3ccc(F)cc3)CC2)S(=O)(=O)c2c(C)noc2C)cc1", "inhibition": 21.6}, {"smiles": "Cn1nc([N+](=O)[O-])nc1Sc1nnc(-c2ccccc2)o1", "inhibition": 78}, {"smiles": "COC(=O)CSc1nnc(-c2ccccc2OC)o1", "inhibition": 77.4}, {"smiles": "CCCOc1ccc(N2CC(C(=O)NC(C)C)CC2=O)cc1", "note": "(configuration not stated)", "inhibition": -9.57}, {"smiles": "CCC(=Nc1ccc2c(c1)CCC2)c1c(O)n(C)c(=O)n(C)c1=O", "inhibition": 7.71}, {"smiles": "CCC(=Nc1cccc(C(F)(F)F)c1)c1c(O)n(C)c(=O)n(C)c1=O", "inhibition": -2.54}, {"smiles": "COc1cccc(OC)c1C(=O)OCC(=O)N1CC(C)CC(C)C1", "note": "(configuration not stated)", "inhibition": -15.5}, {"smiles": "Cc1nnc(C)n1/N=C/c1c(O)ccc2ccccc12", "inhibition": 3.2}, {"smiles": "Cc1nc2ccccc2c(=O)n1/N=C/c1c(O)ccc2ccccc12", "inhibition": 40.6}, {"smiles": "Fc1cccc(Nc2cc(-n3cccn3)ncn2)c1", "inhibition": 21.4}, {"smiles": "CN(Cc1cccs1)S(=O)(=O)c1ccc(Cl)cc1F", "inhibition": 44.2}, {"smiles": "Cc1ccc(N=Cc2nc(-c3ccco3)oc2O)cc1", "inhibition": 73.2}, {"smiles": "Oc1oc(-c2ccco2)nc1C=Nc1ccccc1", "inhibition": 17}, {"smiles": "CC(C)(O)C#Cc1ccc(CN2CCN(C3CCCCC3)C(CCO)C2)s1", "note": "(configuration not stated)", "inhibition": 11.2}, {"smiles": "CCN(CC)CCOC(=O)/C=C/c1ccccc1OC", "inhibition": -10.5}, {"smiles": "COc1ccc(NC(=O)Nc2ccccc2F)c(C)c1", "inhibition": 20.6}, {"smiles": "CCOc1cc(-c2sc(Nc3ccc(CC)cc3)n[n+]2-c2ccccc2)ccc1OC", "inhibition": 63.8}, {"smiles": "COc1ccc(C)cc1Nc1n[n+](-c2ccccc2)c(-c2ccc(SC)cc2)s1", "inhibition": 76.9}, {"smiles": "Oc1cc2c(cc1CN1CCN(c3ncccn3)CC1)OCO2", "inhibition": 8.73}, {"smiles": "C=CCNc1oc(-c2cccs2)nc1C#N", "inhibition": -2.7}, {"smiles": "N#Cc1nc(-c2cccs2)oc1NCc1ccccc1", "inhibition": 29.7}, {"smiles": "CC1CCCC(NS(=O)(=O)c2cc3c(cc2Cl)NC(=O)CO3)C1C", "note": "(configuration not stated)", "inhibition": 31.5}, {"smiles": "Cc1ccc(C2(C)NC(=O)N(CC(=O)N(C)CC(=O)Nc3cccc4ccccc34)C2=O)cc1", "note": "(configuration not stated)", "inhibition": 7.1}, {"smiles": "O=C1CN=C(c2ccccc2)c2cc(Cl)ccc2N1", "inhibition": 5.86}, {"smiles": "COc1ccc(C2=NCC(=S)Nc3ccc(Cl)cc32)cc1OC", "inhibition": -21}, {"smiles": "O=C(CN1C(=O)C(=O)N(CCC2=CCCCC2)C1=O)Nc1ccc(F)cc1F", "inhibition": 8.84}, {"smiles": "Cc1nc2ccccc2nc1OCC(=O)Nc1cc(C(F)(F)F)ccc1N1CCOCC1", "inhibition": 5.99}, {"smiles": "CN(C)/C=C1/OC(=O)C(C#N)=C1c1ccc(Cl)cc1", "inhibition": -0.58}, {"smiles": "O=C1O/C(=C/c2ccccc2)c2ccccc21", "inhibition": -7.13}, {"smiles": "COc1cc(/C=C/[N+](=O)[O-])ccc1OC(=O)c1cc2ccccc2oc1=O", "inhibition": 37.8}, {"smiles": "COc1ccc(N(CC(=O)Nc2ccccc2C)S(=O)(=O)c2c(C)[nH]c(=O)[nH]c2=O)cc1", "inhibition": 8.99}, {"smiles": "CC(C)NC(=O)Cn1c(SCC(=O)c2ccc(F)cc2)nc2ccccc21", "inhibition": 7.83}, {"smiles": "CN=C1NN=C(c2cc(C)n(-c3ccc(Cl)cc3)c2C)CS1", "inhibition": 14.6}, {"smiles": "Cc1cc(C2=NNC(=NC3CC3)SC2)c(C)n1-c1c(C)n(C)n(-c2ccccc2)c1=O", "inhibition": 4.63}, {"smiles": "CCc1ccc(NS(=O)(=O)c2cc3c4c(c2)CCN4C(=O)CC3)cc1", "inhibition": 1.05}, {"smiles": "Cc1oc(-c2cccc(Cl)c2)nc1CN1CCCC(C(=O)NCc2ccco2)C1", "note": "(configuration not stated)", "inhibition": 22.8}, {"smiles": "Nc1c(C(=O)OCC(=O)NCc2ccccc2)[nH]c(=O)[nH]c1=O", "inhibition": -9.15}, {"smiles": "Cc1[nH]c(=O)[nH]c(=O)c1/C=C/C(=O)O", "inhibition": -4.51}, {"smiles": "CCCCn1c(N)c(N(CC(C)C)C(=O)c2ccc(-c3ccc(Cl)cc3)o2)c(=O)[nH]c1=O", "inhibition": 74.7}, {"smiles": "NS(=O)(=O)c1ccc(-c2ccc(C=C3C(=O)NC(=O)NC3=O)o2)cc1", "inhibition": 2.79}, {"smiles": "CNS(=O)(=O)c1ccc(-c2ccc(C=C3C(=O)NC(=O)NC3=O)o2)cc1", "inhibition": -1.77}]}]}
